Assay [1] addresses human RAR-related Orphan Receptor beta (RORb), RORB (gene 6096) (UniProt Q92753). The assay is described as follows: ATG_RORb_TRANS: Attagene TRANS-FACTORIAL HepG2 Assay for human RAR-related Orphan Receptor beta (RORb) (AID 2283010; active = hit-call score of the fitted dose curve at least 0.9, where 1 is the maximum). Summed up: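 HepG2 cells transiently transfected with GAL4-UAS reporter units expressing chimeric NR-Gal4 protein; reporter mRNA measured 24 h after dosing by RT-PCR, 6-FAM labelling and capillary electrophoresis. Gain-of-signal fitted relative to DMSO baseline.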

The target in assay [2] is human RAR-related Orphan Receptor gamma (RORg), RORC (gene 6097) (UniProt P51449). Description: ATG_RORg_TRANS: Attagene TRANS-FACTORIAL HepG2 Assay for human RAR-related Orphan Receptor gamma (RORg) (AID 2283011; active = hit-call score of the fitted dose curve at least 0.9, where 1 is the maximum;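 for AC50: potency for induction of reporter transcripts above DMSO so activators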). Summed up: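 Activity is scored as increase in GAL4-UAS reporter mRNA over DMSO, detected by fluorescent RT-PCR and capillary electrophoresis in HepG2 cells transiently expressing a RORg-Gal4 chimera, 24 h after dosing.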

The target of assay [3] is Retinoic acid receptor RXR-alpha (Homo sapiens) (UniProt P19793). Description: ATG_RXRa_TRANS: Attagene TRANS-FACTORIAL HepG2 Assay for human Retinoid X Receptor alpha (RXRa) (AID 2283012; active = hit-call score of the fitted dose curve at least 0.9, where 1 is the maximum). Summed up:
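HepG2 cells transiently transfected with GAL4-UAS reporter units and chimeric RXRa-Gal4 protein, treated 24 h. Reporter mRNA measured by RT-PCR, fluorescent labelling, HpaI digestion and capillary electrophoresis. Induction fitted against DMSO.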

Assay [4] concerns the target human Retinoid X Receptor beta (RXRb), RXRB (gene 6257) (UniProt P28702). Description: ATG_RXRb_TRANS: Attagene TRANS-FACTORIAL HepG2 Assay for human Retinoid X Receptor beta (RXRb) (AID 2283013; active = hit-call score of the fitted dose curve at least 0.9, where 1 is the maximum). Summed up:
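HepG2 cells were transiently transfected with multiplexed GAL4-UAS reporters and a chimeric RXRb-Gal4 construct, then exposed for 24 h. Reporter mRNA was quantified by RT-PCR, FAM labeling, HpaI digestion and capillary electrophoresis; gain of signal was scored against DMSO.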

Assay [5] addresses human Thyroid Receptor alpha (THRa1), THRA (gene 7067) (UniProt P10827). The assay is described as follows: ATG_THRa1_TRANS: Attagene TRANS-FACTORIAL HepG2 Assay for human Thyroid Receptor alpha (THRa1) (AID 2283014; active = hit-call score of the fitted dose curve at least 0.9, where 1 is the maximum). Summed up:
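First, HepG2 cells receive multiple GAL4-UAS reporter units and the chimeric receptor. They are then dosed for 24 h, after which RNA is reverse-transcribed, amplified, labelled, HpaI-cut and sized by capillary electrophoresis; gain relative to DMSO is scored.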

Read-out in assay [6]: E-selectin (Homo sapiens) (UniProt P16581)
Description: BSK_3C_Eselectin: BioMAP Diversity Plus: 3C Assay for Eselectin Biomarker Activity (AID 2283015).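 For outcome: cell surface E-selectin protein quantified by ELISA 24 h after dosing.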 Particulars: primary human endothelial cells (HUVEC); actives raise or lower the signal. Summed up:
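Human vascular endothelium from umbilical vein is exposed to test chemicals for 24 h. E-selectin levels are read by ELISA and compared with DMSO controls.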

Read-out in assay [7]: Interleukin-1 alpha (IL1a), IL1A (gene 3552)
The assay is described as follows: BSK_BE3C_IL1a: BioMAP Diversity Plus: BE3C Assay for Interleukin-1 alpha (IL1a) Biomarker Activity (AID 2283016). Particulars: primary human bronchial epithelial cells; actives raise or lower the signal. Summed up:
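Human primary bronchial epithelial cells, 24 h chemical exposure; IL-1a quantified by ELISA, fitted bidirectionally against DMSO. Cytotoxicity assessed in parallel by SRB total-protein staining at the time of measurement.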

Read-out in assay [8]: Monocyte Chemoattractant Protein-1 (MCP1), CCL2 (gene 6347)
The assay is described as follows: BSK_4H_MCP1: BioMAP Diversity Plus: 4H Assay for Monocyte Chemoattractant Protein-1 (MCP1) Biomarker Activity (AID 2283018). Particulars: primary human endothelial cells (HUVEC); actives raise or lower the signal. Summed up:
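Human umbilical vein endothelial cells (4H system) exposed to chemicals for 24 h in 96-well format. MCP-1 measured by ELISA; bidirectional fitting against DMSO, with SRB total-protein staining in parallel cultures for cytotoxicity.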

Read-out in assay [9]: Human Leukocyte Antigen - DR isotype (HLADR), HLA-DRA (gene 3122)
Description: BSK_3C_HLADR: BioMAP Diversity Plus: 3C Assay for Human Leukocyte Antigen - DR isotype (HLADR) Biomarker Activity (AID 2283019).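 For outcome: ELISA of cell-surface HLA-DR on HUVEC 24 h after dosing.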 Particulars: primary human endothelial cells (HUVEC); actives raise or lower the signal. Summed up: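 Endothelial cells from human umbilical vein are treated with test chemical; after 24 h, HLA-DR levels are measured by ELISA. Data are fitted in both directions using DMSO as the baseline.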

Read-out in assay [10]: Monocyte Chemoattractant Protein-1 (MCP1), CCL2 (gene 6347)
Description: BSK_3C_MCP1: BioMAP Diversity Plus: 3C Assay for Monocyte Chemoattractant Protein-1 (MCP1) Biomarker Activity (AID 2283017). Particulars: primary human endothelial cells (HUVEC); actives raise or lower the signal. Summed up:
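Endothelial cells from human umbilical vein are dosed with chemical, cultured 24 h, then assayed for MCP-1 by ELISA; both increases and decreases are modelled against DMSO controls.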

Values joined by “and” are separate entries in the source; they are usually repeats but may differ in a detail not shown here. Identical values can stand only once. Records with an inconclusive call do not appear. Where a structure was tested more than once in an assay, its records may differ in their call. Active and inactive are the calls of the source. Rule for the calls, unless noted: active = hit-call score of the fitted dose curve at least 0.9, where 1 is the maximum; inactive = score below 0.9.

Chain of human RAR-related Orphan Receptor beta (RORb), RORB (gene 6096) (Q92753 whole entry, looked up, the tested form may be a part): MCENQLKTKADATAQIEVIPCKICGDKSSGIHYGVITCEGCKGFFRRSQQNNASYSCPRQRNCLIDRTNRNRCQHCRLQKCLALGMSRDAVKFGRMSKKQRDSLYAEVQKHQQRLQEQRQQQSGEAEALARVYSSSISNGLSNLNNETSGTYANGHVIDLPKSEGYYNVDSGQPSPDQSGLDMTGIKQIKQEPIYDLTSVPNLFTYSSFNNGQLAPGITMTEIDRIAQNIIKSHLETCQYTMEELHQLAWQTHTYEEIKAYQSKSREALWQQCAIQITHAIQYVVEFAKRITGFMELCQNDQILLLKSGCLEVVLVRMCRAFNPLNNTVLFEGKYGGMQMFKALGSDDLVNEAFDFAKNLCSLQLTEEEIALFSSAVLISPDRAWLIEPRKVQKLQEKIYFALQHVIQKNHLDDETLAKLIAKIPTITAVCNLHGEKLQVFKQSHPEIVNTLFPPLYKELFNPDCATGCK
Chain of E-selectin (Homo sapiens) (P16581 whole entry, looked up): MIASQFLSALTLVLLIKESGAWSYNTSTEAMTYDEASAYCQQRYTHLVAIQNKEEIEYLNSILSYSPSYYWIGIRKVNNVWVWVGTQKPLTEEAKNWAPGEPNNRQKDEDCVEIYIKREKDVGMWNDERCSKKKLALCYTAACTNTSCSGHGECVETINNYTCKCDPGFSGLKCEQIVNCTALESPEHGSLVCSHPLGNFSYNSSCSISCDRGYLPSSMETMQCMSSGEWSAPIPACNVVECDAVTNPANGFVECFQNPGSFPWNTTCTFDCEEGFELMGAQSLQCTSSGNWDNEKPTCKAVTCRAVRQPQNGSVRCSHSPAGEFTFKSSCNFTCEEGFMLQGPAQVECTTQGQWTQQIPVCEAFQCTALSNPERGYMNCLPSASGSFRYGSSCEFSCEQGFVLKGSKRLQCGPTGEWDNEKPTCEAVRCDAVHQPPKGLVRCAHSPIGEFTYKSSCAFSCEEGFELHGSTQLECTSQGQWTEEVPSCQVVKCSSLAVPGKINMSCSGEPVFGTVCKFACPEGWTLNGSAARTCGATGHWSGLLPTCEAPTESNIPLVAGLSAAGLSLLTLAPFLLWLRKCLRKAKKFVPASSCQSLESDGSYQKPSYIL
Chain of Retinoic acid receptor RXR-alpha (Homo sapiens) (P19793 whole entry, looked up, the tested form may be a part): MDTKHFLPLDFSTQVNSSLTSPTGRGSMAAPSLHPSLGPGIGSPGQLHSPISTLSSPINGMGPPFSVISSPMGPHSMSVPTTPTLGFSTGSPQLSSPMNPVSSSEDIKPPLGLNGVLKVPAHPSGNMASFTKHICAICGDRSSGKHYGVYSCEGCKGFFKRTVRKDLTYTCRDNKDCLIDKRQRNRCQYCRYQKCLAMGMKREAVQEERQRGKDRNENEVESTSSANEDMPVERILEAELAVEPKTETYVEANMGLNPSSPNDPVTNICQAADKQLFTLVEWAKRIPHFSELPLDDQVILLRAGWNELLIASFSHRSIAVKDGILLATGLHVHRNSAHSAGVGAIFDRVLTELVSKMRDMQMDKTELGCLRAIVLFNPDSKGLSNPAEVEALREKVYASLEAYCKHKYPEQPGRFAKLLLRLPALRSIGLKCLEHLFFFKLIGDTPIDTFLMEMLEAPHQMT
Chain of human Retinoid X Receptor beta (RXRb), RXRB (gene 6257) (P28702 whole entry, looked up, the tested form may be a part): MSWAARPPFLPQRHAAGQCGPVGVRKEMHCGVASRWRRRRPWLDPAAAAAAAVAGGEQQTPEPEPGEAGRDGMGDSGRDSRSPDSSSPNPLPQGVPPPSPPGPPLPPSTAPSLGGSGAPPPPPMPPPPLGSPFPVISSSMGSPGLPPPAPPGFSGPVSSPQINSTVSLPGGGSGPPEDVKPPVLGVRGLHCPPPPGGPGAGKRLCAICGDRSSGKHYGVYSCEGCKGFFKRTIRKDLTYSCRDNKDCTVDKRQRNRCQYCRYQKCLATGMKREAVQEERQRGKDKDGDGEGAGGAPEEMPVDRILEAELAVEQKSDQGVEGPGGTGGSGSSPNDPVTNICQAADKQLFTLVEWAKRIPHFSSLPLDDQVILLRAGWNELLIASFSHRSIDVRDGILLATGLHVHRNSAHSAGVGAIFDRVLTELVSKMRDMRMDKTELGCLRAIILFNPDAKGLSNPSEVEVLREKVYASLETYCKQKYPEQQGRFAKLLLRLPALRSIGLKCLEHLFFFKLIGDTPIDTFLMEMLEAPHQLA
Chain of human Thyroid Receptor alpha (THRa1), THRA (gene 7067) (P10827 whole entry, looked up, the tested form may be a part): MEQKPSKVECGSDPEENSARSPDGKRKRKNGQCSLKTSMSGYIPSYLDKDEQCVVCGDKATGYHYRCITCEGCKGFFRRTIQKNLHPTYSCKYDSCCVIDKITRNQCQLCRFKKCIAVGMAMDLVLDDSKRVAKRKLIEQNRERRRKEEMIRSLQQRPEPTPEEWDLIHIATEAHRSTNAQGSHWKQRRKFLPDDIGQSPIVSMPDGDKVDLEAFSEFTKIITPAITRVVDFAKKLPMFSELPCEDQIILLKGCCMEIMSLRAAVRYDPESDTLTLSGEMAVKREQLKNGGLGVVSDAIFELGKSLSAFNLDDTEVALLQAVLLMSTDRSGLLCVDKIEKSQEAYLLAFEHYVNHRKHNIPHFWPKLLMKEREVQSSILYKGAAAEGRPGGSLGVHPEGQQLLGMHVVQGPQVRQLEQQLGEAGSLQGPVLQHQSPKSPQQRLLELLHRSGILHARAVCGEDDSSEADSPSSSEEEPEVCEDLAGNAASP
Chain of human RAR-related Orphan Receptor gamma (RORg), RORC (gene 6097) (P51449 whole entry, looked up, the tested form may be a part): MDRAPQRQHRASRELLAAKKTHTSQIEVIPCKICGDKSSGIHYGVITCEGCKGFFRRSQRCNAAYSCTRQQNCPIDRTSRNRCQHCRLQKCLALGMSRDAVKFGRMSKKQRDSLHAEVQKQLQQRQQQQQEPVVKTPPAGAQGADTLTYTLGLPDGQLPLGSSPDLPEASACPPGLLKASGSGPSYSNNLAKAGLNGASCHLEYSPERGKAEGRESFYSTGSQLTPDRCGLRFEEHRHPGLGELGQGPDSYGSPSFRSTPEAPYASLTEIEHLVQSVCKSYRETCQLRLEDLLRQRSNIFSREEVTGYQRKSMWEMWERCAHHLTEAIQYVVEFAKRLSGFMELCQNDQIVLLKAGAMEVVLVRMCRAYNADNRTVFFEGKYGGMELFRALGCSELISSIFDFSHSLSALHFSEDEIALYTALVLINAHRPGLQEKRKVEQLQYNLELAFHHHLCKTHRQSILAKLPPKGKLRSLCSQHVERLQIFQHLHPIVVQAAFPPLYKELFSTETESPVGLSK

In the case of `[Co]`, the outcome in assay [1], in assay [2], in [3], in assay [4] and in assay [5] was inactive.
With `Cc1cccc(N(C)C)c1`, the call in assay [1], in [2] and in [5] was inactive.
For the molecule `OCC(F)(F)C(F)(F)C(F)(F)C(F)F`, the molecule was called inactive in assay [1], in assay [2], in [3], in assay [6], in [7] and in [8]. The outcome in assay [9] was inactive.
`O=C(O)C(F)(F)C(F)(F)C(F)(F)C(F)(F)C(F)(F)C(F)(F)C(F)(F)C(F)(F)C(F)(F)C(F)(F)C(F)(F)C(F)(F)C(F)(F)F`: the result in assay [1], in assay [2], in assay [3], in assay [4], in [5] and in [6] was inactive. Besides, the result in assay [7], in assay [8] and in assay [9] was inactive.
As for `CCCCCCCOC(=O)c1ccccc1C(=O)OCCCCCCC`, the molecule was classed as inactive in assay [1], in [2], in assay [5], in assay [6], in assay [7] and in assay [10]. Also, the result in assay [8] and in assay [9] was inactive.
With `O=C(O)C(F)(F)C(F)(F)OC(F)(F)F`, the molecule was classed as inactive in assay [1], in [2], in assay [5], in assay [6], in assay [7] and in assay [8]. Moreover, in [9], the outcome was inactive.
`C1COCCN1`: the molecule was classed as inactive in [1], in [2], in assay [3] and in [5].
For the molecule `FC(F)(F)C(F)(F)C(F)(F)C(F)(F)C(F)(F)C(F)(F)CC1CO1` (stereo not drawn), the molecule was called inactive in assay [1], in assay [2], in assay [3], in [5], in assay [6] and in assay [7]. Besides, the result in [10], in assay [8] and in assay [9] was inactive.
`CCN(Cc1cccc(S(=O)(=O)O)c1)c1ccc(C(=C2C=CC(=[N+](CC)Cc3cccc(S(=O)(=O)O)c3)C=C2)c2ccc(O)cc2S(=O)(=O)[O-])cc1`: the result in assay [1], in assay [2], in assay [3] and in [4] was inactive.
For `Nc1cc(Cl)c(N)c(Cl)c1`, the molecule was called inactive in assay [1], in assay [2], in assay [3], in assay [4] and in [5].
With `CC(C)c1ccccc1N`, in [1], the molecule was classed as inactive.
For the molecule `CC(C)(C)C(=O)CC(=O)C(F)(F)C(F)(F)C(F)(F)F`, the outcome in assay [1], in assay [2], in assay [6], in assay [7], in assay [10] and in assay [8] was inactive. Further, the outcome in assay [9] was inactive. Besides, the half-maximal activity concentration (AC50) (usually the concentration at which the activity in the assay is half-maximal) in [9] was 30 µM (active).
Take `FC(F)(F)C(F)(F)C(F)(F)CI`: the molecule was classed as inactive in assay [1], in assay [2], in assay [4], in assay [5], in [6] and in [7]. Also, the result in assay [10], in assay [8] and in [9] was inactive.
With `O=C(O)C(F)(F)C(F)(F)C(F)(F)F`, the result in assay [1], in assay [2], in [3], in assay [5], in [6] and in assay [7] was inactive. For the same molecule, the outcome in assay [10], in assay [8] and in [9] was inactive.
Take `FC(F)(F)C(F)(F)C(F)(F)C(F)(F)C(F)(F)CCI`: the call in assay [1], in assay [2], in assay [3], in assay [5], in assay [6] and in [7] was inactive. The outcome in [8] and in assay [9] was inactive.
Consider `N=C(N)C(F)(F)C(F)(F)C(F)(F)C(F)(F)C(F)(F)C(F)(F)C(F)(F)F`, for which the molecule was classed as inactive in assay [1], in assay [2], in assay [3], in assay [6], in assay [7] and in [8]. In addition, in [9], the result was inactive. In [9], the AC50 was 30 µM (active).
Regarding `Cc1ccc(S(=O)(=O)NCl)cc1`, the outcome in assay [1], in [2], in assay [3] and in assay [5] was inactive.
On to `CC(=O)Nc1ccc(N=Nc2cc(C)ccc2O)cc1`, for which the outcome in assay [1], in [2], in assay [4], in [7] and in [8] was inactive. Moreover, the AC50 in assay [5] was 47.6 µM (active); in assay [6] it was 0.463 µM (active); in assay [9], 14.5 µM (active).
For the molecule `O=P(O)(O)OCCC(F)(F)C(F)(F)C(F)(F)C(F)(F)C(F)(F)C(F)(F)F`, the call in [1], in assay [2], in assay [3], in [5], in [6] and in assay [7] was inactive. The result in assay [10], in assay [8] and in assay [9] was inactive.
Regarding `O=C(O)C(F)(OC(F)(F)C(F)(OC(F)(F)C(F)(OC(F)(F)C(F)(F)C(F)(F)F)C(F)(F)F)C(F)(F)F)C(F)(F)F` (stereo not drawn), the molecule was classed as inactive in assay [1], in assay [2], in assay [3], in assay [6], in assay [7] and in [8]. The outcome in assay [9] was inactive.
Regarding `O=C(O)C(F)(F)C(F)(F)C(F)(F)C(F)(F)F`, the result in assay [1], in assay [2], in [3], in assay [6], in assay [7] and in [10] was inactive. Besides, the result in assay [8] and in assay [9] was inactive.
For `O=C(O)C(F)(F)C(F)(F)C(F)(F)C(F)(F)C(F)(F)C(F)(F)C(F)(F)C(F)(F)C(F)(F)C(F)(F)C(F)(F)C(F)(F)F`, the result in [1], in assay [2], in assay [3], in assay [5], in assay [6] and in assay [7] was inactive. Also, the outcome in assay [8] and in assay [9] was inactive.
Take `O=C(O)C(F)(F)C(F)(F)C(F)(F)C(F)(F)C(F)(F)C(F)(F)C(F)(F)C(F)(F)Cl`: the outcome in assay [1], in [2], in [3], in [5], in [6] and in assay [8] was inactive. Also, the AC50 in assay [4] is 19.9 µM (active) and 20.5 µM (active); in [6], 23.8 µM (active); in [7], 25.1 µM (active) and 23.6 µM (active); in [9], 53.3 µM (active) and 49 µM (active).
Regarding `CCCCCCOC(=O)c1ccccc1O`, the outcome in assay [1], in assay [2] and in assay [7] was inactive. Further, the half-maximal activity concentration (AC50) in assay [6] is 38.5 µM (active) and 46.9 µM (active); in assay [10], 41.9 µM (active) and 38 µM (active); in assay [8], 33.5 µM (active) and 34.3 µM (active); in assay [9] it was 37.4 µM (active) and 43.7 µM (active).
Regarding `COC(OC(C)=O)c1ccccc1` (stereo not drawn), the molecule was called inactive in [1], in [2], in assay [3] and in assay [5].
Turning to `C=CC(F)(F)C(F)(F)C(F)(F)C(F)(F)C(F)(F)C(F)(F)C(F)(F)C(F)(F)C=C`, the outcome in [1], in assay [2], in assay [3], in assay [4], in [6] and in assay [7] was inactive. In addition, the outcome in assay [10], in [8] and in assay [9] was inactive.
On to `O=S(=O)(O)C(F)(F)C(F)(F)C(F)(F)C(F)(F)C(F)(F)C(F)(F)C(F)(F)F`, for which the result in [1], in [2], in assay [3], in [4], in [6] and in assay [7] was inactive. Further, the outcome in assay [8] and in assay [9] was inactive.
On to `CC/C=C\CCOC(=O)c1ccccc1`, for which the result in assay [1], in assay [3] and in assay [4] was inactive.
For `CCCCCCCCCCCCCCCC[N+](C)(C)Cc1ccccc1`, the call in assay [1], in assay [2], in assay [3] and in [5] was inactive. For the same molecule, the half-maximal activity concentration (AC50) is 7.67 µM (active) in assay [6]; 8.81 µM (active) in [7]; 5 µM (active) in [10]; 1.37 µM (active) in assay [8]; 0.977 µM (active) in assay [9].
As to `c1ccc(-c2ccccc2-c2ccccc2)cc1`, the molecule was classed as inactive in assay [1] and in [3]. For the same molecule, in assay [4], the half-maximal activity concentration (AC50) was 12.7 µM (active).
For `O=C(O)C(F)(F)C(F)(F)C(F)(F)C(F)(F)C(F)(F)C(F)(F)C(F)(F)C(F)(F)C(F)(F)C(F)F`, the result in assay [1], in [5], in assay [6], in assay [10], in [8] and in assay [9] was inactive. Also, the half-maximal activity concentration (AC50) in assay [2] is 50 µM (active); in assay [4], 66 µM (active); in [7] it was 17.8 µM (active) and 14.6 µM (active); in assay [10], 47.1 µM (active); in [8], 30 µM (active); in assay [9] it was 37.5 µM (active).
